Assay results from PubChem BioAssay (NCATS).
Where “and” joins values, the source holds several entries; their conditions need not be identical. Equal entries are not always repeated. Records with an inconclusive call do not appear. Calls of active or inactive are those of the source. Unless noted, calls follow the shape of the dose curve; as a rule, active = well fitted curve in the direction sought with a large enough effect; inconclusive = small, poorly fitted or top-dose-only effect, or another doubt; inactive = no such curve, though single readings can be large; an effect the other way counts as inactive or inconclusive.

Key:
[1] = Cell Viability - BJ (AID 421; calls by dose curve;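 also: potency is read from the fitted curve at half-maximal effect; cells exposed to compound for 40 hours at 37 °C before readout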); conditions: BJ fibroblast viability, qHTS
Procedure, shortened: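 Cytotoxicity as drop in intracellular ATP (CellTiter-Glo, 20 min RT) after 40 hr compound exposure of BJ fibroblasts at 37 °C. Titrations scaled between DMSO and 100 uM tamoxifen, Hill-fitted for AC50.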

[2] = Cell Viability - HUV-EC-C (AID 542); conditions: HUV-EC-C endothelial cell viability, qHTS; series mostly up to 92.2 µM; also: % is scaled to controls: 0 for no effect and ±100 for the full control effect; nearly all actives have a fitted effect of over 35% in size
Procedure, shortened: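 HUV-EC-C normal human vascular endothelial cells, 1000 cells/well, pre-incubated 5 hr at 37 °C, then exposed to compounds for 40 hr at 37 °C in complete medium. Viability measured as intracellular ATP by CellTiter-Glo luminescence; AC50 from Hill fits.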

[3] = Cellular Toxicity (caspase-3) HUV-EC-C (AID 656); conditions: HUV-EC-C cells, caspase-3 activation (apoptosis), vehicle = 0, 100 µM tamoxifen = 100%; series mostly up to 92.2 µM
Procedure, shortened: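 HUV-EC-C cells (1000/well) in complete medium, compound-treated 16 h at 37 °C; caspase-3/7 activity read by Caspase-Glo 3/7 luminescence. Normalized to DMSO (basal) and 100 uM tamoxifen (100%); AC50 from Hill-equation concentration-response fits.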

[4] = Cellular Toxicity (caspase-3) MRC-5 (AID 659); conditions: MRC-5 cells, luminescence, normalized: DMSO 0%, 10 µM staurosporine 100%; series mostly up to 91.7 µM
Procedure, shortened: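 Concentration-dependent caspase 3/7 activation is measured in human normal lung fibroblasts (MRC-5) following 16-hour treatment. AC50 values come from standard Hill-equation modeling of luminescence normalized to DMSO and 10 uM staurosporine.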

[5] = Cellular Toxicity (caspase-3) Mesangial (AID 660); conditions: mesangial cells, normalized: DMSO 0%, 100 µM tamoxifen 100%; series mostly up to 91.7 µM;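 also: cells exposed to compound for 16 h before the caspase read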
Procedure, shortened: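 Human renal glomerular mesangial cells (1000/well) were treated with compounds for 16 h at 37 °C in complete medium, then caspase 3/7 activity was read by Caspase-Glo luminescence. Data were normalized to DMSO and 100 uM tamoxifen; AC50 from Hill fits.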

[6] = Cellular Toxicity (caspase-3) SK-N-SH (AID 661); conditions: SK-N-SH caspase-3 activation, qHTS; series mostly up to 91.7 µM
Procedure, shortened: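 SK-N-SH human neuroblastoma cells (1500/well) were treated with compounds for 16 hr at 37 °C in complete medium; caspase 3/7 activity was read by Caspase-Glo luminescence. AC50 came from Hill fits of data normalized to DMSO and 10 uM staurosporine.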

[7] = Cellular Toxicity (caspase-3) Hek293 (AID 664); conditions: HEK293 caspase-3 activation, DMSO = 0%, 100 µM tamoxifen = 100%; at 92.2 µM (top of the series);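 also: cells exposed to compound for 16 h at 37 °C before readout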
Procedure, shortened: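 HEK293 cells were exposed to compounds in complete medium for 16 hr at 37 °C, then caspase-3/7 activity was read by Caspase-Glo 3/7 luminescence after 20 min at room temperature. Data normalized to DMSO and 100 uM tamoxifen; AC50 from Hill fits.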

[8] = Cellular Toxicity (caspase-3) NIH 3T3 (AID 666); conditions: NIH 3T3 caspase-3 activation, apoptosis/toxicity; series mostly up to 92.2 µM;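 also: caspase signal read after 16 h compound exposure; 0% = DMSO basal and 100% = 100 µM tamoxifen stimulation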
Procedure, shortened: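 Mouse NIH 3T3 fibroblasts (1000 cells/well) were treated with compound for 16 hr at 37°C in complete medium; caspase-3/7 activity was read by Caspase-Glo luminescence. Normalized to DMSO and 100 uM tamoxifen; AC50 from Hill fits.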

[9] = MultiTox-Fluor Cytotoxicity Assay - LYMP1-001 - Dead Cells (AID 946); conditions: LYMP1-001 lymphoblastoid cells, dead-cell protease fluorescence; series mostly up to 92.2 µM
Procedure, shortened: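 Cytotoxicity as increased dead-cell protease fluorescence (bis-AAF-R110, 485/520 nm), read 60 min after MultiTox-Fluor reagent. Human lymphoblastoid line exposed 16 h; Hill-fitted AC50, with DMSO as 0% and 15 uM tetraoctylammonium bromide as 100%.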

[10] = Cell Viability - LYMP1-002 - Assay at 16 hr (AID 948); conditions: LYMP1-002 lymphoblastoid cell viability; series mostly up to 92.2 µM;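 also: 0% = DMSO alone and full effect = 92 µM tetraoctylammonium bromide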
Procedure, shortened: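 LYMP1-002 human lymphoblastoid cells, 2500/well, were treated with compounds for 16 hr at 37 C in complete medium. Viability was read as intracellular ATP by CellTiter-Glo luminescence, and AC50 was derived from a Hill fit to concentration-response data.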

[11] = MultiTox-Fluor Cytotoxicity Assay - LYMP1-003 - Live Cells (AID 962); conditions: LYMP1-003 lymphoblastoid cells, MultiTox-Fluor live-cell protease fluorescence; series mostly up to 92.2 µM;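 also: 0% = DMSO only and full loss = 92 µM tetraoctylammonium bromide; cytotoxic hits lower the live-cell protease signal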
Procedure, shortened: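 LYMP1-003 human lymphoblastoid cells (2500/well) in complete medium were preincubated 5 hr at 37 C, then exposed to compounds for 16 hr at 37 C. Live-cell protease cleavage of GF-AFC read by fluorescence (Ex/Em 405/510); AC50 from Hill fits.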

[12] = Cell Viability - LYMP2-003 (AID 965); conditions: LYMP2-003 lymphoblastoid cell viability; series mostly up to 92.2 µM;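 also: cells exposed to compounds for 24 h before reading; 0% = DMSO only and full effect = 92 µM tetraoctylammonium bromide; nearly all actives have a fitted effect of over 50% in size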
Procedure, shortened: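 Human lymphoblastoid LYMP2-003 cells, 2500/well, exposed to compounds for 24 h at 37 C in complete medium. Viability read as intracellular ATP by CellTiter-Glo luminescence; AC50 from Hill-equation fits of qHTS concentration-response data.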

[13] = Cell Viability - LYMP2-013 (AID 970); conditions: LYMP2-013 lymphoblastoid cells viability; series mostly up to 92.2 µM;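 also: 0% = DMSO only and full inhibition = tetraoctylammonium bromide control; nearly all actives have a fitted effect of over 55% in size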
Procedure, shortened: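 Human lymphoblastoid cells, 2500/well, were preincubated 5 hr at 37 C, then treated with compounds for 24 hr at 37 C in complete medium. Intracellular ATP was read by CellTiter-Glo luminescence; AC50 from Hill-equation fits of concentration-response data.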

[14] = Cell Viability - LYMP2-015 (AID 971); conditions: LYMP2-015 lymphoblastoid cell viability; series mostly up to 92.2 µM;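 also: 0% = DMSO only and full effect = 92 µM tetraoctylammonium bromide; nearly all actives have a fitted effect of over 55% in size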
Procedure, shortened: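 Human lymphoblastoid cells (2500/well) in complete medium were preincubated 5 hr at 37 C, then compound-treated 24 hr at 37 C. Intracellular ATP was read by CellTiter-Glo luminescence after 30 min at room temperature; AC50 came from Hill-equation concentration-response fits.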

[15] = Cell Viability - LYMP2-017 (AID 972); conditions: LYMP2-017 lymphoblastoid cell viability; series mostly up to 92.2 µM; also: % is scaled to controls: 0 for no effect and ±100 for the full control effect; nearly all actives have a fitted effect of over 55% in size
Procedure, shortened: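 Human lymphoblastoid cells (2500/well) were seeded in complete medium, held 5 hr at 37 C, then exposed to compounds for 24 hr at 37 C. Intracellular ATP was read by CellTiter-Glo luminescence after 30 min at room temperature, with AC50 values from Hill-equation fits.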

[16] = Cell Viability - LYMP2-007 (AID 979); conditions: LYMP2-007 lymphoblastoid cell viability; series mostly up to 92.2 µM;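 also: cells exposed to compound for 24 h before reading; 0% = DMSO only and the negative end = 92 µM tetraoctylammonium bromide; nearly all actives have a fitted effect of over 60% in size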
Procedure, shortened: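 Human lymphoblastoid cells (2500/well) were plated in complete medium, incubated 5 hr at 37 C, then exposed to compounds for 24 hr at 37 C. Intracellular ATP was read by CellTiter-Glo luminescence after 30 min at room temperature; AC50 from Hill fits.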

[17] = qHTS Assay for Identification of Small Molecule Inducers of Hypoxia Response (AID 2120; active = well fitted curve in the direction sought with a large enough effect in the signal ratio, with a control signal flat, not every such curve was filed as active; the % refers to the signal ratio; also: 0% is about no effect); conditions: hypoxia response reporter cells, beta-lactamase ratio readout; series mostly up to 104 µM
Procedure, shortened: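 HRE-beta-lactamase reporter in CellSensor HRE-bla ME-180 cells, 2500 cells/well in Opti-MEM with 0.5% dialyzed FBS; compounds tested as titration series, 17 h at 37 degrees C. CCF4 substrate 2.5 h at room temperature; AC50 from 460/530 nm ratio.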

[18] = target: Peroxisome proliferator-activated receptor alpha (Homo sapiens) (UniProt Q07869); test: qHTS assay for small molecule agonists of the peroxisome proliferator-activated receptor alpha (PPARalpha) signaling pathway (AID 651778); conditions: PathHunter PPARalpha complementation, chemiluminescence, 6 h; hits give high values; also: % of control where 0% means no effect
Procedure, shortened: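 Chemiluminescence from complemented enzyme reported PPARalpha activation in cells after 6 hr of compound treatment at 37 C. The detection reagent was incubated for 60 min at room temperature, and compounds were scored as agonists.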

[19] = qHTS assay for small molecule agonists of the antioxidant response element (ARE) signaling pathway measured by Nrf2-dependant transcriptional activity - cell viability counter screen (AID 720653; active = well fitted curve in the direction sought with a large enough effect in the repeat runs; an effect the other way counts as inactive or inconclusive; also: % is scaled to controls: 0 for no effect and ±100 for the full control effect); conditions: ARE-bla HepG2 viability, CellTiter-Glo ATP luminescence, 16 h; hits give low values
Procedure, shortened: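 Cytotoxicity counter screen: intracellular ATP quantified by CellTiter-Glo luminescence in the same ARE-bla HepG2 plates, after 16 h compound exposure and a 2 h beta-lactamase substrate step.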

[20] = qHTS assay for cell viability of the p53RE-bla HCT-116 cell line (AID 743292); conditions: p53RE-bla HCT-116 viability, ATP luminescence, 16 h; series mostly up to 95 µM; also: % is scaled to controls: 0 for no effect and ±100 for the full control effect; nearly all actives have a fitted effect of over 55% in size
Procedure, shortened: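 Luminescent ATP quantitation (CellTiter-Glo) served as the viability read-out; reagent was added after 16 h compound exposure at 37 C and read after 30 min at room temperature. Cells: p53RE-bla HCT-116, 4,000 per well.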

Sequence of Peroxisome proliferator-activated receptor alpha (Homo sapiens) (Q07869 whole entry, looked up): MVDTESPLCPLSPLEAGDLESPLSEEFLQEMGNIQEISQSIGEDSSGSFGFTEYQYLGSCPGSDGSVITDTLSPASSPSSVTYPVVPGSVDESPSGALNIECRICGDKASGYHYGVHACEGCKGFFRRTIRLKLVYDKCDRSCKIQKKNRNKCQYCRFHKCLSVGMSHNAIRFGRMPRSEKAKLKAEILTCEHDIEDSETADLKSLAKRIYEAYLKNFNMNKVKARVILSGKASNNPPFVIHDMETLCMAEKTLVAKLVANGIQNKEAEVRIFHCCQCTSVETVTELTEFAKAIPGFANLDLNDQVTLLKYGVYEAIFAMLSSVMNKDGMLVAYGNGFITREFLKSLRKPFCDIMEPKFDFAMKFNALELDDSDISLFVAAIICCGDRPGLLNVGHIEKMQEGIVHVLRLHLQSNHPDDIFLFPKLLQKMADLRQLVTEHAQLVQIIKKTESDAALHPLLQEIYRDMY

N#CCBr
inactive: Potency [1] > 92 µM | Potency [2] | outcome [3] | outcome [4] | outcome [5] | Potency [6] | caspase-3 activation [7] 1.09% | Potency [8] | outcome [9] | outcome [10] | outcome [11] | Potency [12] | Potency [13] | Potency [14] | Potency [15] | Potency [16] | Potency [17] | max response [18] -0.274% | max response [19] -10.6% | Potency [20]

O=C(Cl)OCc1ccccc1
inactive: Potency [1] > 92 µM | Potency [2] | outcome [3] | outcome [4] | outcome [5] | Potency [6] | caspase-3 activation [7] 0.783% | Potency [8] | outcome [9] | outcome [10] | outcome [11] | Potency [12] | Potency [13] | Potency [14] | Potency [15] | Potency [16] | Potency [17] | max response [18] 0.201% | max response [19] 6.86% | Potency [20]

ClCc1ccccc1
inactive: Potency [1] > 92 µM | Potency [2] | outcome [3] | outcome [4] | outcome [5] | Potency [6] | caspase-3 activation [7] 1.06% | Potency [8] | outcome [9] | outcome [10] | outcome [11] | Potency [12] | Potency [13] | Potency [14] | Potency [15] | Potency [16] | Potency [17] | max response [18] 3.28% | max response [19] 16.1% | Potency [20]

CC1CC(=O)O1 (stereo not given)
inactive: Potency [1] > 92 µM | Potency [2] | outcome [3] | outcome [4] | outcome [5] | Potency [6] | caspase-3 activation [7] -0.671% | Potency [8] | outcome [9] | outcome [10] | outcome [11] | Potency [12] | Potency [13] | Potency [14] | Potency [15] | Potency [16] | Potency [17] | max response [18] -0.51% | max response [19] -3.76% | Potency [20]

C=CC#N
inactive: Potency [1] > 92 µM | Potency [2] | outcome [3] | outcome [4] | outcome [5] | Potency [6] | caspase-3 activation [7] -0.49% | Potency [8] | outcome [9] | outcome [10] | outcome [11] | Potency [12] | Potency [13] | Potency [14] | Potency [15] | Potency [16] | Potency [17] | max response [18] -1.02% | max response [19] 7.55% | Potency [20]

Nc1ccc(Oc2ccc(N)cc2)cc1
inactive: Potency [1] > 92 µM | Potency [2] | outcome [3] | outcome [4] | outcome [5] | Potency [6] | caspase-3 activation [7] -2.14% | Potency [8] | outcome [9] | outcome [10] | outcome [11] | Potency [12] | Potency [13] | Potency [14] | Potency [15] | Potency [16] | Potency [17] | max response [18] -1.7% and -2.66% | max response [19] -2.21% and -13% | Potency [20]
